Compound activity: PubChem, University of Kansas High Throughput Screening Laboratory
Compounds with a hit are over-represented: about 3.6% of the library has one in this group of screens.
mHTT-CaM PPI inh: inhibitors of human mutant huntingtin-calmodulin interaction; P42858; AlphaScreen His-mHTT/GST-CaM binding, luminescence; inhibition, % at 15 µM; 3.6% of 190,000 active; AID 1671202
Pf apPOL block: Pf-apPOL DNA polymerase inhibition; inhibition, % at 10 µM; 0.25% of 210,000 active; AID 1794808; Recombinant Pf-apPOL, molecular beacon fluorescence, 1.5 h
A number is an active result; n = inactive; x = no result shown; ! = a repeat was not active. No stated cut-off is given here; in the data, active means inhibition above about 50%; inactive means the rest.

SMILES	mHTT-CaM PPI inh	Pf apPOL block
O=C(Nc1cccc(C(F)(F)F)c1)N1CCC(N2CCN(Cc3ccccc3)C2=O)CC1	n	n
O=C(Cc1ccccc1)Nc1ccc2c(c1)CN(CC1CC1)C(=O)CO2	n	n
COc1ccc(OC)c(NC(=O)N2CCC3(CC2)Nc2cc(F)ccc2-n2cccc23)c1	63	n
O=c1oc2c(-c3ccccc3[N+](=O)[O-])cc(O)cc2s1	61.0	n
COc1cccc(-c2noc(C3CCCN3C(=O)NCc3ccc(C)cc3)n2)c1 (stereo not given)	n	n
Cc1ccnc(N2CCC(C(=O)N3CCN(c4cc(Cl)ccc4C)CC3)CC2)n1	88	n
COc1ccc(O)c(/C=C2\C(=O)Nc3ccc(Br)cc32)c1	91	n
O=C(Nc1c(-c2ccccc2)nc2ccccn12)c1ccc(Cl)c([N+](=O)[O-])c1	67.0	n
CCOC(=O)c1ccc(NC(=O)N2CCC3(CC2)Nc2cc(F)ccc2-n2cccc23)cc1	56.5	n
CCCOc1nccnc1N1CCC(NS(=O)(=O)C2CC2)C1 (stereo not given)	n	n
O=C(CC1CCCC1)NCC1CCS(=O)(=O)C1 (stereo not given)	n	n
O=C(NCCc1c[nH]c2ccccc12)C(=O)NCCc1c[nH]c2ccccc12	n	n
COc1ccc(CNC(=O)C2CC(=O)N(CCc3ccc(OC)c(OC)c3)C2)cc1 (stereo not given)	n	n
COc1ccc(Cl)cc1NC(=O)CSc1nc(=O)n(CCCO)c2c1CCCC2	57	n
N#Cc1ccc(-c2ccco2)[nH]c1=O	x	n
COCCNC(=O)CC1Sc2ncccc2N(C)C1=O (stereo not given)	n	n
COc1ccc(NC(=O)N2CCc3cn(CC(C)C)c4cccc(c34)C2)cc1	n	n
O=C(CN1C(=O)C(c2ccccc2)=NC12CCCC2)Nc1ccc(F)c(F)c1	n	n
O=C(NCCCN1CCOCC1)c1cc2nc(-c3ccco3)cc(C(F)(F)Cl)n2n1	n	n
O=c1oc(-c2ccccc2Cl)nc2c1cnn2-c1ccccc1	90	n
CCOc1ccc(CN2CCC(C(=O)NCCc3ccccc3)CC2)cc1	n	n
O=c1nc(/C=C/c2ccc(-c3ccc(Br)cc3)o2)cc(C(F)(F)F)[nH]1	99	n
COc1ccc([C@H]2[C@@H]3C=CCC[C@@]3(C)C(=O)N2Cc2ccccc2)cc1Cl	51.8	n
COc1cccc(C(Nc2cc(C)ccn2)c2ccc3cccnc3c2O)c1 (stereo not given)	99	n
O=C(c1ccccn1)N1CCC(CCOc2ccc(F)cc2)CC1	n	n
SMILES	mHTT-CaM PPI inh	Pf apPOL block
COc1ccccc1CNC(=O)C(=O)Nc1cc(C)on1	n	n
O=C(Nc1cccc(Cl)c1)c1ccc([N+](=O)[O-])cc1Cl	n	n
O=C(Nc1ccc2oc(-c3ccccc3F)nc2c1)c1cccs1	n	n
COc1cc(/C=C2/N=C(c3cccc(C)c3OC)OC2=O)cc(OC)c1OC	n	n
CC(C)(C)N=C1Nc2ncccc2NC12CCCN(C(=O)c1cc(-c3cccs3)[nH]n1)C2 (stereo not given)	n	n
CCOC(=O)CNC(=O)N1CCc2c(c3ccccc3n2C)C1	n	n
O=C(Nc1nnc(-c2cc(Cl)sc2Cl)o1)C1COc2ccccc2O1 (stereo not given)	81	n
COc1ccc(/C=C2/S/C(=N\O)NC2=O)cc1	n	n
O=C(O)COc1ccccc1O	94!	n
CC(C)(C)C(=O)Nc1cccc(C(=O)Nc2ccc(Br)cc2)c1	n	n
CCOc1ccc(C2CC(c3ccccc3O)=NN2)cc1 (stereo not given)	n	n
COc1ccc(C(=O)N2CCc3c(c(C(=O)NCc4cccc(C)c4)nn3C)C2)cc1	n	n
COc1ccc(C(=O)Nc2ccc(N(C)C)cc2)cc1[N+](=O)[O-]	58.5	n
COc1cc(C2c3sc(=O)[nH]c3SC3C4CCC(C4)C23)ccc1O (stereo not given)	57.0	n
CC(C)c1ccc(N2C=NS(=O)(=O)c3cccnc32)cc1	n	n
CCOc1cc(/C=C2\C(=O)NN(c3cccc(Br)c3)C2=O)cc(Cl)c1OCC	98.0	n
COc1cc([N+](=O)[O-])cc(C=Nc2cc(C(C)(C)C)cc(Cl)c2O)c1O	n	n
O=C(Nc1cc(-c2ccsc2)no1)c1ccccc1C(F)(F)F	n	n
CCCNc1nc(C(Cl)(Cl)Cl)nc2ccccc12	n	n
Cc1ccc(C(c2ccc(C)o2)c2cc3c(cc2[N+](=O)[O-])OCCO3)o1	56.0	n
O=C(Cc1ccccc1F)N1CCCC1c1ccc(Cl)cc1 (stereo not given)	n	n
COc1cccc(C2Nc3ccccc3NC3=C2C(=O)CC(c2ccc(C)cc2)C3)c1OC (stereo not given)	n	n
COc1ccc(OC)c(CNC(=O)c2cc3cc4ccc(C)cc4nc3o2)c1	n	n
C=C1CCN([C@@H](CC(C)C)C(=O)NCc2ccc(Cl)cc2)S(=O)(=O)c2ccccc21	70	n
CCN1CCN(Cc2c(O)ccc3c(=O)c(Oc4ccc(OC)cc4)c(C)oc23)CC1	n	n
SMILES	mHTT-CaM PPI inh	Pf apPOL block
COc1cccc(C2CC(c3cccc(C)c3)=NN2C(=O)CN2CCCC2)c1 (stereo not given)	100	n
CC(CCc1ccccc1)NC(=O)CC1CCN(C(=O)C2CCCCC2)CC1 (stereo not given)	56.5	n
O=C(CSc1nccn1Cc1ccccc1)Nc1ccc(Cl)cc1	n	n
Cc1nc2ccccc2c(=O)n1Cc1ccco1	n	n
Cc1ccc(-n2cc3c(c2-c2ccccc2)c(=O)n(C)c(=O)n3C)c(C)c1	n	83.4
Cc1cccc(N2CCN(C(=O)c3ccc4c(c3)N(C)C3CCCCN3C4=O)CC2)c1 (stereo not given)	n	n
CCOc1ccccc1C1C=C(c2cccs2)Nc2ncnn21 (stereo not given)	n	n
Cc1cccc(-n2ccnc2SCC(=O)Nc2ccc(F)cc2F)c1C	n	n
Cn1c(SCC(=O)N(CCO)CCO)nc2sc3c(c2c1=O)CCCC3	n	n
Cc1[nH]c2ccccc2c1C(=O)CN1CCCCC1	n	n
CC(=O)c1cccc(NC(=O)c2cccc(Br)c2)c1	n	n
COc1ccc(-c2c3c(=O)n(C)c(=O)n(C)c3cn2C)cc1	n	90
CCc1cccc(N2C=C(C(=O)N3CCOCC3)S(=O)(=O)c3ccccc32)c1	n	n
COc1ccccc1N1CCN(C(=O)CCC(=O)N2CCN(c3ccccc3OC)CC2)CC1	n	n
COc1ccc2nc(SCc3cccc([N+](=O)[O-])c3)nc(C)c2c1	n	n
CCCNC(=O)c1ccc2c(c1)ncn2C1CCN(C(=O)c2ccccc2C)CC1	n	n
Cn1c(=O)[nH]c(=O)c2c1nc(N1CCN(CCO)CC1)n2CCSc1ncccn1	n	n
O=C(Cc1ccccc1Cl)N1CC(c2nc(-c3cnccn3)no2)C1	n	n
